Experimental data taken from PubChem BioAssay (NCATS).
Records with an inconclusive call do not appear. Calls of active or inactive are those of the source. Calls come from the whole dose curve; as a rule, active = well fitted inhibition curve with a large enough effect; inconclusive = small, poorly fitted or top-dose-only effect; inactive = flat fitted curve, though single readings scatter.

Assay: qHTS profiling for inhibitors of Plasmodium falciparum proliferation (AID 504749);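 note: 0% = DMSO vehicle and full inhibition = artemisinin control; nearly all actives have a fitted effect of over 60% in size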
Details: P. falciparum in erythrocytes, SYBR Green DNA, 72 h; at 28.7 µM (top of the series); parasite line B
In short: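 SYBR Green fluorescence of parasite DNA, read after lysis and overnight dark incubation, measured growth over 72 h in erythrocyte culture at 0.3% parasitemia and 2.5% hematocrit. Data normalised to DMSO and 0.29 uM artemisinin, with plate-drift correction.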
In the case of `O=P(O)(O)O`, the activity, negative = inhibition is reported as 16.4% (inactive). With `CC(=O)Nc1ccc(OC(C)=O)cc1` the activity, negative = inhibition was 11.7% (inactive). With `CS(=O)(=O)OCC(O)C(O)COS(C)(=O)=O` (stereo not given) the activity, negative = inhibition was -5.43% (inactive). For `CCOc1ccc(S(=O)(=O)O)c2cccnc12`, the activity, negative = inhibition was 6.17% (inactive). For `CN(Cc1ccccc1)Cc1ccccc1`, the activity, negative = inhibition was -0.726% (inactive). For `CN(C)c1ccc(C(=C2C=CC(=[N+](C)C)C=C2)c2c(O)c(S(=O)(=O)[O-])cc3cc(S(=O)(=O)O)ccc23)cc1`, the activity, negative = inhibition was -17.8% (inactive). With `c1ccc2c(c1)OCC(CN1CCCCC1)O2` (stereo not given) the activity, negative = inhibition was 0.843% (inactive). In the case of `COc1ccc(C(=O)c2ccc(C)cc2)c(O)c1`, the activity, negative = inhibition is reported as 14.8% (inactive). For `[O]=[Bi][O][Bi]=[O]`, the activity, negative = inhibition was 4.28% (inactive). For `COc1ccc(/C=C/C(=O)O)cc1`, the activity, negative = inhibition was -2.19% (inactive). With `O=S(=O)(O)CCCS(=O)(=O)O` the activity, negative = inhibition was 2.06% (inactive). For `OCC(O)CO`, the activity, negative = inhibition was 7.55% (inactive). For `O=C1[O][Bi][O]c2ccccc21`, the activity, negative = inhibition was 1.44% (inactive). With `Cc1cc(=O)c(C(=O)N[C@@H](C(=O)N[C@@H]2C(=O)N3C(C(=O)O)=C(CSc4nnnn4C)CS[C@H]23)c2ccc(O)cc2)c[nH]1` the activity, negative = inhibition was 9.95% (inactive). For `CCOC(=O)C1=C(COCCN)NC(C)=C(C(=O)OC)C1c1ccccc1Cl` (stereo not given), the activity, negative = inhibition was -8.98% (inactive). In the case of `CN(CCO)CC(O)Cn1cnc2c1c(=O)n(C)c(=O)n2C` (stereo not given) (tested in a mixture with another compound), the activity, negative = inhibition is reported as 12.8% (inactive). For `O=C(O)/C=C/C(=O)Nc1ccc(S(=O)(=O)Nc2nccs2)cc1`, the activity, negative = inhibition was -1.66% (inactive). With `CCCCCCCCCC(=O)NO` the activity, negative = inhibition was -16.7% (inactive). For `[O]=[Bi][O]C(=O)[O][Bi]=[O]`, the activity, negative = inhibition was -1.66% (inactive). For `OCCOCCOCCO`, the activity, negative = inhibition was 11.6% (inactive). With `CC(=O)[O][Al][O]C(C)=O` the activity, negative = inhibition was 3.22% (inactive). In the case of `CC(C)(C)CC(C)(C)c1ccc(OCCO)cc1`, the activity, negative = inhibition is reported as -13.8% (inactive). In the case of `CNC(=O)OCc1cccc(COC(=O)NC)n1`, the activity, negative = inhibition is reported as 1.01% (inactive). In the case of `CCCCCCCCCCCCCCCCCC(=O)OCC(C)O` (stereo not given), the activity, negative = inhibition is reported as -12.1% (inactive). In the case of `CC(C)O`, the activity, negative = inhibition is reported as 13.2% (inactive). For `O=C(O[C@H]1CN2CCC1CC2)N1CCc2ccccc2[C@@H]1c1ccccc1`, the activity, negative = inhibition was -19.3% (inactive). With `O=c1[nH]c(=O)n([C@H]2C[C@H](O)[C@@H](CO)O2)cc1/C=C/Br` the activity, negative = inhibition was -10.9% (inactive). With `OC[C@H]1O[C@@](CO)(O[C@H]2O[C@H](CO)[C@@H](O)[C@H](O)[C@H]2O)[C@@H](O)[C@@H]1O` the activity, negative = inhibition was -0.203% (inactive). In the case of `CC1(C)S[C@@H]2[C@H](NC(=O)C3(N)CCCCC3)C(=O)N2[C@H]1C(=O)O`, the activity, negative = inhibition is reported as 10.4% (inactive). For `S=C=Nc1ccc(N=C=S)cc1`, the activity, negative = inhibition was 0.756% (inactive). With `C=Cc1ccc(S(=O)(=O)O)cc1` the activity, negative = inhibition was -6.31% (inactive). With `OCl` the activity, negative = inhibition was 2% (inactive). In the case of `COC(=O)c1ccccc1O`, the activity, negative = inhibition is reported as 5.19% (inactive). In the case of `COc1ccc(/C=C/C(=O)OCCC(C)C)cc1`, the activity, negative = inhibition is reported as 14.5% (inactive). In the case of `O=C(O)c1cc(N=Nc2ccc(O)c(C(=O)O)c2)ccc1O`, the activity, negative = inhibition is reported as 11.5% (inactive).
